Laboratory results published in PubChem BioAssay AID1851 (National Center for Advancing Translational Sciences (NCATS), 2009).
Where “and” joins values, the source holds several entries; their conditions need not be identical. Equal entries are not always repeated. Out of some 16,000 compounds screened, about 5,800 (36%) were called active. Not shown: some 23% with an inconclusive outcome. Calls come from the whole dose curve; as a rule, active = well fitted curve in the direction sought with a large enough effect; inconclusive = small, poorly fitted or top-dose-only effect, or effect the other way; inactive = no such curve, though single readings can be large or run the other way. Some of the results follow. A structure can be active in one record and inactive in another.

Each compound was assayed against Cytochrome P450 2C19 (Homo sapiens) (UniProt P33261) (assay: Cytochrome panel assay with activity outcomes). Settings: recombinant CYP, pro-luciferin dealkylation, luminescence, p450-cyp2c19; series mostly up to 57.1 µM.
Sequence of Cytochrome P450 2C19 (Homo sapiens) (P33261 whole entry, looked up): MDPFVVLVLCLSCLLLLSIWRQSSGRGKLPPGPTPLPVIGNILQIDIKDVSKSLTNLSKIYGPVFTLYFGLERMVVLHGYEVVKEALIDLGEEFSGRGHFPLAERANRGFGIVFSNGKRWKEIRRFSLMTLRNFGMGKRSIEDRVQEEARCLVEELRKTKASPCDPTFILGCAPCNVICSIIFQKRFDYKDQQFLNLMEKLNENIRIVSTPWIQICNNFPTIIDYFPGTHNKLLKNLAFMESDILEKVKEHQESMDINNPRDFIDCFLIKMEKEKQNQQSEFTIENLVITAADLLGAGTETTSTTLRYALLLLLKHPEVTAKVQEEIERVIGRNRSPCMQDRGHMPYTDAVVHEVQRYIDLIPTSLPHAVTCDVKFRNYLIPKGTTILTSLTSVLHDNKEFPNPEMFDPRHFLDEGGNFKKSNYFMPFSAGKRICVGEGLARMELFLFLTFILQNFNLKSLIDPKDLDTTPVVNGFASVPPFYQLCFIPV
% is set by controls: 0 for no effect and ±100 for the full control effect.

Compound	AC50	activity, negative = inhibition
COc1ccc(-c2nc3cnc(N4CCOCC4)nc3n(CCc3ccccc3)c2=O)cc1	inactive	–
COc1cc(C(=O)NC(=S)Nc2ccc(Cl)c(C(=O)O)c2)cc(OC)c1OC	inactive	–
CCOC(=O)c1c(NC(=O)CSc2nnc(C)s2)sc2c1CCCCC2	2.24 µM (active)	–
CCN(c1nc(N)c(C(=O)N=C(N)N)nc1Cl)C(C)C	inactive	–
c1c[nH]c(CN2CCN(Cc3ncc[nH]3)CC2)n1	–	-25.8% [at 11.4 µM] (inactive)
COC(=O)C1CSC(C(=O)OC)N1C(=O)Nc1ccccc1 (stereo not drawn)	10 µM (active)	–
COc1cccc(C(=O)N2N=C(c3cccc(OC)c3)CC2(O)C(F)(F)F)c1 (stereo not drawn)	0.794 µM (active)	–
C1CCC(N=C(NC23CC4CC(CC(C4)C2)C3)N2CCOCC2)CC1	inactive	–
Cc1ccc(S(=O)(=O)N[C@H](CO)C(=O)O)cc1	–	-10.2% [at 11.4 µM] (inactive)
C[C@@](N)(Cc1ccc(O)c(O)c1)C(=O)O	inactive	–
O=C1CCCCC(=O)c2ccccc2N1	inactive	–
CN(C)c1ncc2nc(-c3ccc(Cl)cc3)c(=O)n(C[C@H]3CCCO3)c2n1	inactive	–
COc1ccc(N2C(N)=NC(N)=NC2(C)C)cc1	inactive	–
c1ccc(CCNCc2ccco2)nc1	–	-13.9% [at 11.4 µM] (inactive)
c1ccc2nc(C3=NCCN3)cnc2c1	inactive	–
O=C1NCC2(CCN(CCc3ccccc3)CC2)O1	inactive	–
O=C(CSc1nnc(CNc2ccccc2)o1)N1CCCc2ccccc21	4.47 µM (active)	–
Cc1ccccc1C(=O)Oc1ccc(Br)cc1C(=S)N1CCCC1	2.24 µM (active)	–
O=C1NC(O)=NC1(c1ccccc1)c1ccccc1	inactive	–
CN1CCN(c2ccnc(-c3ccoc3)n2)CC1	inactive	–
COc1ccc2cc(CCC(C)=O)ccc2c1	inactive	–
N#C/C(=C\c1ccc(O)c(O)c1)C(=O)OCCc1cccs1	6.31 µM (active)	–
O=C(O)c1ccc(C(=O)O)c(C(=O)O)c1.[NH-][C@@H]1CCCC[C@@H]1[NH-].[Pt]	–	-17.9% [at 11.4 µM] (inactive)
COC(=O)c1nn(-c2cccc(C(F)(F)F)c2)c(=O)cc1Sc1ccccn1	5.62 µM (active)	–

Compound	AC50	activity, negative = inhibition
C[C@H]1[C@@H](O)[C@@H](C)\C=C/C=C\C=C/C=C\C=C/C=C\C=C/[C@@H](O[C@H]2O[C@@H](C)[C@@H](O)[C@@H](N)[C@@H]2O)C[C@@H]2O[C@](O)(C[C@@H](O)C[C@@H](O)[C@@H](O)CC[C@@H](O)C[C@@H](O)CC(=O)O[C@H]1C)C[C@@H](O)[C@H]2C(=O)O (stereo in doubt)	inactive	–
C=C(NC(=O)C(=C)NC(=O)c1csc(C2=N[C@@H]3c4csc(n4)[C@@H]4NC(=O)c5csc(n5)[C@@H]([C@](C)(O)[C@H](C)O)NC(=O)[C@@H]5CSC(=N5)/C(=C/C)NC(=O)[C@@H]([C@H](C)O)NC(=O)c5csc(n5)[C@]3(CC2)NC(=O)[C@@H](C)NC(=O)C(=C)NC(=O)[C@@H](C)NC(=O)[C@@H]([C@@H](C)CC)N[C@H]2C=Cc3c([C@H](C)O)cc(nc3[C@@H]2O)C(=O)O[C@H]4C)n1)C(N)=O	–	15.8% [at 25.6 µM] (inactive)
Nc1c2c(nc3ccccc13)CCCC2	inactive	–
CSc1ccccc1NC(=O)CSCc1ccc(C)cc1	1.78 µM (active)	–
Cc1ccccc1NC(=O)CSc1nc(N2CCCCC2)nc(N2CCCCC2)n1	0.355 µM (active)	–
O=c1c(CCc2ccccc2)nc2cncnc2n1Cc1ccc(F)cc1	6.31 µM (active)	–
COc1ccccc1-c1cc(Nc2ccn[nH]2)ncn1	6.31 µM (active)	–
COc1ccccc1CNc1ccnc(-c2c(C)noc2C)n1	1 µM (active)	–
NC(N)=NC(N)=Nc1ccc(S(N)(=O)=O)cc1	–	28.1% [at 11.4 µM] (inactive)
CN(C)c1oc(-c2ccccc2)nc1C#N	15.8 µM (active)	–
O=C(CC1C(=O)N(c2ccc(Cl)cc2)C(=S)N1CCc1ccncc1)Nc1ccc(F)cc1 (stereo not drawn)	0.02 µM (active)	–
CC1(C)SC(=S)N(Cc2ccc3c(c2)OCO3)C1N(O)C(=O)NC1CCCCC1 (stereo not drawn)	3.55 µM (active)	–
Cn1c(=O)n2n(c1=O)[C@H]1[C@H](O)[C@H]3O[C@@H]3/C(=N/OCc3ccccc3)[C@@H]1CC2	–	50.3% [at 11.4 µM] (inactive)
O=c1c(-c2ccc(F)c(F)c2)nc2cncnc2n1C1CC1	inactive	–
Oc1c(Br)cc(CN(Cc2cc(Br)c(O)c(Br)c2)C2CCCCC2)cc1Br	–	-5.38% [at 11.4 µM] (inactive)
CCNc1ncc2nc(C)c(=O)n(C[C@H]3CCCO3)c2n1	inactive	–
CCCCCCN(CCCCCC)C(=O)Cc1c(-c2ccc(F)cc2)[nH]c2ccccc12	3.98 µM (active)	–
CCOc1c(OC(C)=O)ccc(/C=C/c2ccc3cccc(OC(C)=O)c3n2)c1[N+](=O)[O-]	10 µM (active)	–
COc1cc2c(CCNC(C)=O)c[nH]c2cc1Cl	5.01 µM (active)	–
C[C@]12CC3CC(N)(C1)C[C@@](C)(C3)C2	inactive and 10 µM (active)	–
C/C(=N\OC(=O)c1ccc(F)cc1)c1nccs1	17.8 µM (active)	–
CCC(=O)c1ccc(OCC(O)CN(CCc2ccccc2)Cc2ccccc2)cc1 (stereo not drawn)	1.12 µM (active)	–
COC(=O)[C@@]1(Cc2ccccc2)[C@@H]2C(=CC(=O)[C@H]2CC(=O)C(=O)N(C)C)CN1C(=O)c1ccccc1	inactive	–
O=C(CSC1CC(=O)N(CC(c2ccccc2)c2ccccc2)C1=O)Nc1ccc(Cl)cc1 (stereo not drawn)	1.58 µM (active)	–

Compound	AC50	activity, negative = inhibition
O=c1c(-c2ccccc2)nc2cnc(N3CCOCC3)nc2n1CCc1ccccc1	inactive	–
O=C(CSc1nc2ccccc2s1)NNC(=S)Nc1ccc(Br)cc1	2.82 µM (active)	–
COC(=O)c1ccccc1NC(=O)c1ccc(Cn2cc(Cl)cn2)o1	1.12 µM (active)	–
OC[C@H]1O[C@H](n2cnc3c(NC4CCCC4)nc(Cl)nc32)[C@@H](O)[C@@H]1O	inactive	–
O=c1c(O)c(-c2ccc(O)c(O)c2)oc2cc(O)cc(O)c12	inactive	–
O=C1NC(=O)C(c2ccccc2)(c2ccccc2)N1	inactive	–
C=CCOC(=O)C1=C(C)NC(SC)=C(C#N)C1c1cccs1 (stereo not drawn)	0.178 µM (active)	–
O=C(NCCCn1ccnc1)c1ccc(Br)c(S(=O)(=O)N2CCOCC2)c1	17.8 µM (active)	–
Cc1ccc(C(=O)N/C(=C\c2ccc(Br)cc2)c2nc(=S)[nH][nH]2)cc1	11.2 µM (active)	–
C[C@@H](CCC(=O)O)C(=O)O	–	30.5% [at 11.4 µM] (inactive)
O=C(CSc1nc2ccccc2s1)N1c2ccccc2Sc2ccc(C(F)(F)F)cc21	4.47 µM (active)	–
CCOc1ccc(OCCOc2ncnc3ccccc23)cc1	10 µM (active)	–
COc1ccccc1-c1cncnc1NCc1cccs1	2 µM (active)	–
CN1CCN(c2ncnc3ccc(-c4cccc(NS(C)(=O)=O)c4)cc23)CC1	inactive	–
O=C(NCCc1ccccc1)N1c2ccccc2Sc2ccccc21	2.82 µM (active)	–
CCCCN1C(=O)NC(NC(=O)c2ccco2)(C(F)(F)F)C1=O (stereo not drawn)	8.91 µM (active)	–
O=C(O)CC[C@]1(C(=O)O)CCC(=O)c2ccccc21	–	22.5% [at 11.4 µM] (inactive)
Cc1ccc(-n2[nH]c(C)c(C=Nc3ccc4[nH]c(=O)[nH]c4c3)c2=O)cc1C	inactive	–
COc1ccccc1CNc1ncnc2ccc(-c3cccc(NS(C)(=O)=O)c3)cc12	15.8 µM (active)	–
COc1cc(C)ccc1OCCCOc1ccccc1Cl	1.12 µM (active)	–
COc1ccccc1CNC(=O)c1cc2c(C)nn(Cc3ccc(F)cc3)c2s1	11.2 µM (active)	–
Cc1cc(Cl)nc2ccc(Cc3ccc4nc(Cl)cc(C)c4c3)cc12	0.501 µM (active)	–
CS(=O)(=O)Nc1cccc(-c2cncnc2-n2ccnc2)c1	inactive	–
OCCN(Cc1ccccc1)Cc1cccc(Cl)c1Cl	0.282 µM (active)	–

Compound	AC50	activity, negative = inhibition
Oc1cc2c(cc1O)[C@H](c1ccccc1)CNCC2	inactive	–
CN(C)c1ccc(-c2ccc3ncnc(N(C)C)c3c2)cc1	inactive	–
CC(=O)N1CCC2(CC1)CCN(c1cccc(-c3ccccc3)c1)CC2	inactive	–
COc1ccccc1-c1c(C(F)(F)F)oc2cc(OC(=O)c3cccc([N+](=O)[O-])c3C)ccc2c1=O	0.631 µM (active)	–
CN(C)CCCn1cnc2cc(Cl)c(Cl)cc21	–	51.6% [at 11.4 µM] (inactive)
O=C(CCCN1CCC(O)(c2ccc(Br)cc2)CC1)c1ccc(F)cc1	inactive	–
Cc1ccc(N=Nc2ccc(N)cc2C)c(S(N)(=O)=O)c1	–	1.27% [at 11.4 µM] (inactive)
O=c1c(-c2ccc(Cl)cc2)nc2cncnc2n1Cc1ccccc1Cl	3.98 µM (active)	–
O=C(c1cccc(C(F)(F)F)c1)N1CCC(O)(CS(=O)(=O)Cc2ccccc2)CC1	22.4 µM (active)	–
CCOC(=O)CSC1=C(C#N)C(c2sccc2C)CC(=O)N1 (stereo not drawn)	7.94 µM (active)	–
CC(C)OCCCN1CN(S(=O)(=O)c2cccc(Cl)c2)c2nc3ccccc3nc21	3.16 µM (active)	–
N#CCSc1ncnc2c1cnn2CCO	inactive	–
COc1cccc(Cn2c(=O)cnc3cnc(Nc4cccc(OC)c4)nc32)c1	3.98 µM (active)	–
O=c1[nH][nH]c(C(F)(F)F)c1C=Nc1ccccc1	inactive	–
Cc1cccc(C(=O)Nc2nnc(-c3ccc(C(C)(C)C)cc3)s2)c1	inactive	–
CO[C@H]1C=CO[C@]2(C)Oc3c(C)c(O)c4c(O)c(c5c(c4c3C2=O)NC2(CCN(CC(C)C)CC2)N=5)=NC(=O)C(C)=CC=C[C@@H](C)[C@@H](O)[C@@H](C)[C@@H](O)[C@@H](C)[C@@H](OC(C)=O)[C@@H]1C	–	-33.7% [at 25.6 µM] (inactive)
Cc1nc2cnc(N(C)C)nc2n(Cc2cccs2)c1=O	inactive	–
COc1cc(CNC2CCCC2)cc(Cl)c1OCc1ccccc1Cl	2.24 µM (active)	–
NC(=O)CSc1nc2sc(-c3ccccc3)cc2c(=O)n1N	15.8 µM (active)	–
O=C(Nc1ccc2ccccc2c1)[C@@H]1C[C@H]1[C@@H](NP(=O)(c1ccccc1)c1ccccc1)c1ccccc1	inactive	–
COc1ccc(-c2cc(C(F)F)nc(-n3nc(C)cc3C)n2)cc1	28.2 µM (active)	–
